Screening results as filed in PubChem BioAssay.
BAP1 inh: blocks human BAP1 ubiquitin-AMC hydrolysis. recombinant BAP1, Ub-AMC hydrolysis fluorescence kinetic; active compounds read low. Q92560. calls only at 20 µM. AID 436. actives 0.48% (n = 72,000);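 active = activity remaining at or below 50% of control, provided the compound also passes the data quality filters; inactive = the rest, including low values that fail the filters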;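 also: 100% = DMSO wells rate and 0% = substrate alone blank rate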
Target sequence (Q92560 whole entry, looked up): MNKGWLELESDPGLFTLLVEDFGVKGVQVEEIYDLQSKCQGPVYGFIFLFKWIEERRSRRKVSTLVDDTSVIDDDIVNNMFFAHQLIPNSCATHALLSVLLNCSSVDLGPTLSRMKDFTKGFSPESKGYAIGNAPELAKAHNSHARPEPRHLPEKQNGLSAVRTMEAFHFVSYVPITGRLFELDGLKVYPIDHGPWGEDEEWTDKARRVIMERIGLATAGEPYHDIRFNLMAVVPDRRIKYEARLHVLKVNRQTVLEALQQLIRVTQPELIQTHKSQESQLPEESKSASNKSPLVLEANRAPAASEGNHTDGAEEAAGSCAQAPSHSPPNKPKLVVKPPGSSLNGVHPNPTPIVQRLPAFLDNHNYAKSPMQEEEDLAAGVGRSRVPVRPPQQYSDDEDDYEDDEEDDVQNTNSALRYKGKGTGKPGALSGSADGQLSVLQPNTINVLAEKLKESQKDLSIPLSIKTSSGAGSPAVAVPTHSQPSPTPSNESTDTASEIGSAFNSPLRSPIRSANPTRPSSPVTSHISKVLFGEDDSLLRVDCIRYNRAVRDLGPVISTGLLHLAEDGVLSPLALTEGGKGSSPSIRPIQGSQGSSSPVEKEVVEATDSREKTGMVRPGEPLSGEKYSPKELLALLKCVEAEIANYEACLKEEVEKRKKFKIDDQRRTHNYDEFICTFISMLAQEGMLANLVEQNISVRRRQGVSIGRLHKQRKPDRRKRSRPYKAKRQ
D1 mod: allosterically modulates the human D1 dopamine receptor; P21728; HEK293 D1, CRE-luciferase, dopamine EC30 potentiation; actives deviate in either direction; B-score at 10 µM; actives 5.9% (n = 58,000); AID 641;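 active = luminescence count or its row- and column-corrected plate score outside the 99.7% band of the plate's sample wells, on either side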
hDAT+cocaine: modulates human dopamine transporter uptake under cocaine. actives 1.3% (n = 110,000). Q01959. AID 449768. LLC-PK1 hDAT cells, [14C]-dopamine uptake with cocaine IC80; actives deviate in either direction. B-score at 10 µM;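 active = Z score or B-score, a plate-position-corrected score, falls beyond the plate's 99.7% confidence bounds, in either direction; inactive = both scores lie inside the 99.7% bounds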;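 also: scored against the spread of the other compound wells on the same plate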
An asterisk follows results filed as active; i = inactive; / = not tested or not shown; + = active, no number. This excerpt belongs to a sample that is enriched for hits.

SMILES	BAP1 inh	D1 mod	hDAT+cocaine
O=S1(=O)N=C(N2CCCc3ccccc32)c2ccccc21	i	0.93	-2.3
Cc1cc(C(=O)Nc2cccc(C(=O)O)c2)oc1C	/	-4.4*	0.086
Cn1cccc1Cc1nnc(SCC(=O)Nc2ccc3c(c2)OCCO3)n1CCc1ccccc1	i	-0.3	2.5*
Cc1cc(C(=O)Nc2cccc(C(=O)O)c2)c(C)o1	/	/	-1.2
CCOC(=O)c1c(N=c2oc3cc(O)ccc3cc2C(N)=O)sc2c1CCCC2	i	/	/
CCOc1ccc(Oc2cc(NC(=O)c3cc4n(n3)C(C(F)(F)F)CC(c3ccc5c(c3)OCO5)N4)cc([N+](=O)[O-])c2)cc1 (stereo not drawn)	i	/	/
CCCCCn1c(NC2CCCCC2)nc2c1c(=O)[nH]c(=O)n2C	i	5.7*	2.9*
COc1ccc(-c2noc(CCCC(=O)O)n2)cc1	i	-5.5*	0.052
CCOc1cc(C)nc(NCc2ccccc2)n1	/	/	0.67
CCCCOc1ccccc1NC(=O)c1ccc(=O)[nH]c1	i	0.41	-0.65
C=CCOc1c(CNc2ccc(S(N)(=O)=O)cc2)cccc1OC	/	/	0.023
O=C(CSc1n[nH]c(-c2ccccc2)n1)c1ccccc1	i	1.3	-0.13
COC(=O)CCC(=O)NNC(=O)c1ccc(Cl)cc1Cl	/	/	-4.7*
O=C(Nc1cccc2ccccc12)c1cc2ccccc2o1	i	/	/
CC1CCCC(C)N1S(=O)(=O)c1cccc([N+](=O)[O-])c1 (stereo not drawn)	i	/	/
CCOC(=O)CSc1nnc(CSc2nc3sc4c(c3c(=O)[nH]2)CCCC4)n1-c1ccccc1	/	/	1.9*
CCc1ccc(C2CC(c3ccc(C)cc3)Nc3nc(N)nn32)cc1 (stereo not drawn)	i	0.44	-2.5*
CCOc1ccc(CCNC(=O)C2CCCN(C(=O)N(C)C)C2)cc1OCC (stereo not drawn)	i	-7.9*	-0.66
CCCCCN=C(N)N/N=C/c1c[nH]c2ccc(OC)cc12	/	/	3.7*
CCc1ccc(C2C(C(=O)OC)=C(C)NC3=C2C(=O)CCC3)cc1 (stereo not drawn)	i	/	/
Cc1cc(=O)oc2cc(OCc3ccccc3F)c(Cl)cc12	i	/	/
C=CCNc1sc(C(=O)c2ccccc2)c(N)c1-c1nc2ccccc2s1	/	/	0.35
O=C(Nc1nnc(N=Cc2cccs2)s1)c1ccc(S(=O)(=O)N2CCCCC2)cc1	i	/	/
O=C(c1cc2ccccc2oc1=O)N1CCN(c2ccc(N3CCOCC3)nn2)CC1	i	0.2	0.54
N=C1c2ccccc2CN1CC(=O)c1ccc2c(c1)OCCO2	i	/	/
SMILES	BAP1 inh	D1 mod	hDAT+cocaine
N#Cc1c(-c2ccco2)cc(C2CC2)nc1N	i	/	0.27
c1ccc(-c2nc3c(ccc4ccccc43)[nH]2)nc1	/	/	4.1*
O=C(Nc1nc2c(Cl)cccc2s1)c1ccc(Br)o1	i	-0.7	-0.019
CC1CCc2nc(NC(=O)c3ccco3)sc2C1 (stereo not drawn)	i	-7.5*	0.64
Cc1nnc2n(Cc3ccccc3)c(=O)c3c4c(sc3n12)CN(Cc1ccccc1)CC4	i	0.7	/
Cc1ccc(C(=O)Nc2sc(C)c(C)c2C#N)cc1	i	/	/
Cn1c(=O)c2c(nc(Oc3cccc(C4Nc5ccc6ccccc6c5C5=C4C(=O)CC(C)(C)C5)c3)n2C)n(C)c1=O (stereo not drawn)	i	/	/
O=c1[nH]cnc2scc(-c3ccccc3)c12	/	/	-0.36
CCOC(=O)CCN(Cc1sccc1C)S(=O)(=O)c1ccc(F)cc1	/	/	3.8*
CN1CC=C2C(C#N)=C(N)C(C#N)(C#N)C(CCc3ccccc3)C2C1 (stereo not drawn)	i	-2.6	0.87
Cc1ccc(NC(=O)c2cccc(C(=O)OC(C)C)n2)cc1	i	/	/
COCCOC(=O)C1=C(C)NC2=C(C(=O)CCC2)C1c1cc(OC)ccc1OC (stereo not drawn)	i	/	/
CCOC(=O)c1cccc(NC(=O)C(C(C)C)N2C(=O)c3ccccc3C2=O)c1 (stereo not drawn)	i	/	/
CCN(CC)C(=O)CSc1nc2c(sc(=S)n2Cc2ccco2)c(=O)n1-c1ccccc1	/	/	0.61
CCCCOc1ccc(CNC(=O)NS(=O)(=O)c2ccc(OCC)cc2)cc1	/	/	-9.1*
O=C(O)c1cc(C(c2ccc(O)c(C(=O)O)c2)C(Cl)(Cl)Cl)ccc1O	i	/	/
O=C(c1ccc([N+](=O)[O-])cc1)N(Cc1ccc(Br)cc1)N1C(=O)CCCC1=O	/	/	-7.4*
O=C(c1ccccc1)N1CCN(C(=O)c2ccccc2Br)CC1	i	-1.1	-7.7*
Cc1ccc(S(=O)(=O)NC(C)C(=O)O)cc1 (stereo not drawn)	i	/	/
Cc1ccc(C(=O)Nc2ccc(S(=O)(=O)O)c3cc(S(=O)(=O)O)cc(S(=O)(=O)O)c23)cc1NC(=O)c1cccc(NC(=O)Nc2cccc(C(=O)Nc3cc(C(=O)Nc4ccc(S(=O)(=O)O)c5cc(S(=O)(=O)O)cc(S(=O)(=O)O)c45)ccc3C)c2)c1	+	/	/
O=C(C1CCC1)N1CCC(c2nc3c(nnn3Cc3c(F)cccc3Cl)c(=O)[nH]2)CC1	i	0.93	2.8*
CCOc1cc(CNC(C)(C)CO)cc(Br)c1OCc1ccc(Cl)cc1Cl	/	/	2.5*
COC(=O)C(CC(C)C)NC(=O)CSc1nnc2c(n1)[nH]c1ccccc12 (stereo not drawn)	i	/	/
C=CSc1cccc2ncccc12	i	/	/
Cc1cccc(-n2ncc3c(NCCc4ccc(S(N)(=O)=O)cc4)ncnc32)c1	i	-6.9*	0.65
SMILES	BAP1 inh	D1 mod	hDAT+cocaine
COC(=O)c1ccc(CC(=O)c2ccc(O)cc2O)o1	i	-2.2*	-0.38
CCOC(=O)CCSc1nc(-c2ccccc2)cc(C(F)(F)F)n1	/	/	0.28
Cc1ccc(NS(=O)(=O)c2ccc(NC(=O)c3ccc(-c4ccccc4)cc3)cc2)c(C)c1	/	/	0.25
CCS(=O)(=O)N(C)c1ccc([N+](=O)[O-])cc1	i	/	/
O=C(NCc1ccccc1)C1=C[C@H](C2CCCCC2)C[C@H](OCCCCO)O1	/	/	2.1*
Cc1ccccc1Cc1c(C)nc2c(C(=O)NCc3ccco3)cnn2c1C	i	1.6	3*
CCOc1ccc2nc(NC(=O)Nc3cccs3)sc2c1	i	-3.8*	-0.87
Cc1nn(C)cc1/C=N/O	i	-0.6	-0.32
O=C(NC(Cc1c[nH]c2ccccc12)C(=O)O)c1ccco1 (stereo not drawn)	/	/	-9.5*
O=C(/C=C/c1ccc(O)cc1)c1ccc(NC2=C(N3CCCCC3)C(=O)c3ccccc3C2=O)cc1	/	/	2.4
c1ccc(Cc2nnc3sc(-c4cccnc4)nn23)cc1	/	3	0.35
COc1ccc(OC)c(NC(=O)CSc2nnc(Cc3cccn3C)n2CCc2ccccc2)c1	i	0.28	3*
Cc1ccc(NC(=O)CCCCCN2C(=O)c3ccccc3C2=O)c(C)c1	i	/	/
Cc1ccc(NC(=O)c2ccc(N(Cc3ccccc3)S(C)(=O)=O)cc2)c(C)c1	i	/	/
